# IL-1B inflam inh: inflammasome signaling inhibition, IL-1 beta readout; THP-1 LPS/ATP IL-1B secretion, AlphaLISA, 16 h; hits give low values; activity change, % at 57.5 µM; 360,000 tested, 4.7% active; AID 743279; in the data active = activity change below about -50%; inconclusive = mostly about -30% to -49%
#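 Secreted IL-1B measured by AlphaLISA bead assay after 16 h compound exposure of THP-1 cells; compounds (final up to 57.5 uM) added 1 h before LPS (250 ng/mL) and ATP (1.25 mM) stimulation; lower signal means less secretion.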
# BCR signal inh: blocks chronic active B-cell receptor signaling. ABC-DLBCL IkBa-CBG/CBR reporter, luminescence ratio, 4 h. AID 493014. 340,000 tested, 0.05% active. Potency, µM (highest dose often 46.1 µM), most hits filed as inhibitors; active = well fitted inhibition curve with a large enough effect in the signal ratio, with a control signal flat, not every such curve was filed as active; inconclusive = small, poorly fitted or top-dose-only effect, or effect the other way, or a change in a side signal; the % refers to the signal ratio
#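 Doxycycline induced both beetle luciferases in TMD8 lymphoma cells; IKK-driven degradation limits the IkappaBalpha-fused green signal, while red luminescence normalises for cell number and nonspecific effects. Compounds tested up to 46 uM, 4 hrs.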
# SW480 rerep: DNA re-replication induction in SW480 cells; 340,000 tested, 1.8% active; SW480 DNA re-replication, Hoechst DNA content imaging, 48 h; Potency, µM (top dose mostly 46.1 µM), hits mostly activators; note: nearly all actives have a fitted effect of over 55% in size
#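 Readout is total intensity of Hoechst-stained nuclei, excited at 405 nm and collected at 500-530 nm. Compound treatment lasted 48 hr at 37 C in 5% CO2 before staining.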
# MCF10A rereplic: induces DNA re-replication in MCF 10a normal breast cells; 350,000 tested, 2.9% active; MCF 10A DNA re-replication, Hoechst nuclear intensity, 48 h; Potency, µM (doses to about 46.1 µM), usual class: activators; note: nearly all actives have a fitted effect of over 50% in size
# TDP1 cell noCPT: qHTS for Inhibitors of human tyrosyl-DNA phosphodiesterase 1 (TDP1): qHTS in cells in absence of CPT; DT40 Tdp1-/- hTDP1 cells, no CPT, ATP luminescence, 48 h; AID 686978, 2013; Potency, µM (highest dose often 46.2 µM), usual class: inhibitors; 420,000 tested, 15% active; note: nearly all actives have a fitted effect of over 55% in size
#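 A cellular qHTS used chicken DT40 cells lacking endogenous Tdp1 but carrying stably transfected human TDP1. Compounds were applied without camptothecin, and cell growth kinetics were judged by ATP-dependent luminescence after ≥48 hr.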
# DT40 TDP1 CPT: DT40-hTDP1 cell growth loss with CPT; 420,000 tested, 12% active; chicken DT40 Tdp1-/-;hTDP1 cells + 20 nM CPT, ATP luminescence, 48 h; Potency, µM (titrated, usually from 46.2 µM), actives largely listed as inhibitors; note: nearly all actives have a fitted effect of over 55% in size
#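 Cell growth measured by CellTiter-Glo luminescence after a minimum 48 h, 37 C compound exposure with 20 nM CPT in Tdp1-knockout DT40 cells stably expressing hTDP1, seeded 400/well; qHTS titration format.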
# A number is an active result; – = inactive; ? = inconclusive; · = no result given; ! = not active in a repeat; [ ] = dose if it differs, or a comment. The list is not random: actives were taken first. Their share in the collection is about 19%. Unless noted, calls come from the whole dose curve; as a rule, active = well fitted curve in the direction sought with a large enough effect; inconclusive = small, poorly fitted or top-dose-only effect, or another doubt; inactive = no such curve, though single readings can be large; an effect the other way counts as inactive or inconclusive.
SMILES,IL-1B inflam inh,BCR signal inh,SW480 rerep,MCF10A rereplic,TDP1 cell noCPT,DT40 TDP1 CPT
Cn1c(=O)oc2cc(S(=O)(=O)CCC(=O)NCc3ccc(Cl)cc3)ccc21,·,·,·,·,–,–
O=C(N/N=C/c1c[nH]c2ccc(Br)cc12)c1ccn(Cc2ccc(Cl)cc2)n1,?,?,–,–,20.6µM,?
O=C(Nc1ccc(-c2cn3ccsc3n2)cc1)c1ccc(F)c(S(=O)(=O)N2CCOCC2)c1,–,?,–,–,23µM,?
CCOc1ccc(C(=O)N/N=C/c2cccc3cccnc23)cc1,–,?,?,?,9.2µM,10µM
CC(C)CN(C(=O)COc1ccc(-c2nnco2)cc1)C1CCS(=O)(=O)C1 (centres undefined),–,–,–,?,–,?
COc1ccc(-c2nc3ccc(NS(=O)(=O)c4ccc(C)cc4)cc3o2)cc1,·,·,·,·,10.3µM,?
O=C(N/N=C/c1ccco1)c1cc(-c2ccccc2)n[nH]1,–,?,–[9.22 µM],–,?,?
Cc1ccc(NS(=O)(=O)Cc2ccccc2)cc1Cl,-86,–,?,–,?,–
CCc1cccc2c(C(=O)CN3C(=O)NC(C)(c4cccc5ccccc45)C3=O)c[nH]c12 (centres undefined),–,?,–,15µM,?,?
CCOc1ccc(-c2onc(C(F)(F)F)c2-c2cscn2)c(O)c1,–,–,–,?,?,11µM
O=C(NCc1ccncc1)c1cnn(-c2ncc3c(n2)-c2ccccc2CC3)c1C1CC1,·,·,·,·,–,–
Cc1cc(C)n(-c2ccc(C(=O)Nc3cccc(S(=O)(=O)N(C)C)c3)cc2)n1,–,–,–,–,1.6µM,1.8µM
CCOc1ccccc1NC(=O)c1nc(SC(C)C)ncc1Cl,·,·,·,·,18.4µM,?
COc1ccc(OC)c(C2=CC(=O)C[C@H](c3ccc(F)cc3)C2)c1,?,·,·,·,–,?
COc1ccc(-c2cc(-c3cccs3)c(C#N)c(SCC(=O)NCc3ccco3)n2)cc1,–,?,2.59µM,1.46µM,2.31µM,1.84µM
COCC(=O)N1CCCC(C(=O)c2ccc(Oc3ccccc3)cc2)C1 (centres undefined),–,–,–,–,8.2µM,?
N/C(=N\OC(=O)CC1CCCCC1)c1ccc(Cl)cc1,–,?,–,?,–,–
Cc1cc(C2=NNC(=NCCc3ccccc3)SC2)c(C)n1CC1CCCO1 (centres undefined),-76.7,–,–,–,?,16.4µM
Cc1ccc(-c2csc3ncnc(SCC(=O)c4ccc5c(c4)OCCO5)c23)cc1,–,–,–,–,?,?
C=CCn1c(C)cc(-c2csc(NC)n2)c1C,-96.4,?,–,?,?,?
Cc1n[nH]c(C)c1S(=O)(=O)N(C)Cc1ccco1,–,–,–,–,–,–
C=CCN=C(NC#N)SCc1ccccc1,–,–,–,–,–,–
COc1ccc(NC(=O)C2CCN(c3ncnc4c3nc3n4CCCCC3)CC2)cc1Cl,?,–,?,–,–,?
COCCN=C1NN=C(c2ccc(C)c([N+](=O)[O-])c2)CS1,–,–,–,–,?,?
Cc1cnc(NC(=O)c2nn(C)cc2[N+](=O)[O-])s1,-94,–,3.7µM,4.1µM,–,–
SMILES,IL-1B inflam inh,BCR signal inh,SW480 rerep,MCF10A rereplic,TDP1 cell noCPT,DT40 TDP1 CPT
O=C(Cn1c(=O)oc2ccccc21)Nc1ccc(Cl)cc1,–,?,–,–,–,–
CN(C)CC/C=C1/c2ccc(F)cc2Sc2ccc(Cl)cc21,-85,·,–,–,16µM,?
Cc1cccc(N2C(=O)/C(=C/c3cccnc3)SC2=S)c1,–,–,–,?,–,?
O=C1NC[C@H](CCCCN2CCN(CCC3CCCCC3)C(=O)C2=O)N(CC2CCCCC2)C1=O,–,·,·,·,–,–
CCCCN(C)CC(O)Cn1cc(/C=C/C(=O)c2ccc(OC)c(OC)c2)c2ccccc21 (centres undefined),·,·,·,·,21µM,18µM
CCc1ccc2c(CN3CCN(Cc4ccccc4)CC3)cc(=O)oc2c1,-61,–,–,–,?,–
c1csc(CNc2nc(NCC3CCCCC3)c3sccc3n2)c1,?,·,·,·,9.2µM,5.8µM
Cc1nnc(NCc2n[nH]c(=O)c3ccccc23)c2ccccc12,-101,–,?,?,10µM,5.8µM
O=C(Nc1ccc(F)cc1)C1C(c2ccccc2)C1(Cl)Cl (centres undefined),–,–,–,?,?,–
CCOC(=O)[C@]12CCC=C1N(Cc1ccco1)C(=O)[C@H](CC(=O)N1CCCCC1)C2,–,·,·,·,–,–
Cc1cccc(C)c1N=C1NN=C(c2ccccc2F)CS1,–,–,·,–,21µM,21µM
Cc1cccc(C)c1NC(=O)CNC(=O)c1ccc2ccccc2n1,–,–,–,–,–,–
COc1ccc2oc(/C=C/N(C)C)c(C(=O)c3ccc(Cl)cc3)c2c1,–,–,–,6.3µM,?,?
O=C(OCCCc1cc2ccccc2c(=O)o1)c1ccc2c(c1)OCO2,–,?,–,–,?,–
Cc1cc(C(=O)CN2C(=O)C(=O)N(Cc3ccccc3)C2=O)c(C)n1Cc1ccc(F)cc1,–,–,?,5.2µM,–,–
Cc1cccc(C(=O)Nc2nnc(-c3ccncc3)o2)c1,–,?,–,–,–,–
CC(=O)Nc1ccc(Nc2ncnc3c2cnn3-c2ccc(C)cc2C)cc1,?,–,–,–,–,?
CCc1ccc2c(CN3CCC(C(=O)OC)CC3)cc(=O)oc2c1,–,?,–,–,–,–
N=C(N)Cc1ccccc1Sc1ccccc1,?,–,–,–,8.2µM,9.2µM
CC(=O)N1c2ccc(S(=O)(=O)NCc3ccco3)cc2CC1C (centres undefined),–,–,–,–,–,–
COc1ccc(/C=C/C(=O)Nc2ccc(-c3nnc4n3CCCCC4)cc2)c(OC)c1,-53,–,–,–,2.3µM,9.2µM
CCCCSc1nc2ccc(Nc3nc(N4CCOCC4)nc(N4CCOCC4)n3)cc2s1,?,–,–,?,21µM,?
CC(C)(C)OC(=O)NCC(=O)Oc1cc2oc(=O)cc(-c3ccccc3)c2cc1Cl,–,–,21µM,23µM,?,–
Cc1cccc(NC(=O)Cn2c(=O)n(CCCS(=O)(=O)C3CCCCC3)c(=O)c3ccccc32)c1,·,·,·,·,?,–
CC(NC(=O)Cc1ccc(NS(=O)(=O)c2cccc(C(F)(F)F)c2)cc1)c1ccccn1 (centres undefined),–,–,–,–,–,–
CC1CCc2c(sc(NC(=O)c3cc(-c4cccc(Cl)c4)on3)c2C(N)=O)C1 (centres undefined),·,·,·,·,–,–
Cc1cc(C(=O)Cn2ncc(Cl)c(Cl)c2=O)c(C)n1CC(F)(F)F,-99,?,5.8µM,2.6µM,3.7µM,4.6µM
Cc1ccc(NC(=O)Cn2c(=O)n(CCCCC(=O)NCCc3ccccc3)c(=O)c3ccccc32)c(C)c1,·,·,·,·,–,–
